Results reported in ChEMBL document CHEMBL3988442, “University of Dundee, Small-Polar-MMV Screening Library” (2021).
About 13,000 (27%) of roughly 48,000 compounds showed an effect of 50% or more. The list shows a part of the results.

Each compound was assayed on Wolbachia pipientis (assay: Anti-Wolbachia Cell-Based Screen). Details: 5 µM.
Type: functional
Design: scale not given: in the data most compounds retested in dose-response had high values

Row | SMILES | Percent Effect [%]
1 | CN(Cc1cc[nH]n1)C(=O)C1CC(=O)N(Cc2ccncc2)C1 (stereo not drawn) | 23.6
2 | Cc1ccc2oc(=O)n(CCC(=O)N3CCC4(CN(C)C(=O)O4)C3)c2c1 (stereo not drawn) | 2.838
3 | COCC(=O)N1CCN(CCn2cccn2)c2nc(C)ccc2C1.O=C(O)C(F)(F)F | 116.6
4 | Cc1nccc(-c2cccc(NCC(=O)N3CCNC3=O)c2)n1 | 6.599
5 | CCCc1nc(C)cc(N2CCNC(C(=O)Nc3ccc(C)nc3)C2)n1 (stereo not drawn) | -5.575
6 | Cc1nnc([C@]23COC[C@H]2CN(Cc2nccs2)C3)o1.O=C(O)C(F)(F)F | -6.391
7 | C=C(C)Cn1ccc2cc(OC)c(F)cc2c1=O | -16.88
8 | CCNc1ncc(C(=O)N[C@H](C(N)=O)c2ccccc2)cn1 | 7.272
9 | Cc1nn(CC(=O)Nc2cccc(F)c2)c(N)c1C#N | -11.77
10 | CN1Cc2ccccc2CC2(CCN(Cc3nccn3C)CC2)C1=O | 94.48
11 | COc1cccc(CN2CCCC2Cn2nc(C)nc2C)c1 (stereo not drawn) | 137
12 | Cn1cc(C(=O)N2CCCC(c3ncc[nH]3)C2)cn1 (stereo not drawn) | -9.118
13 | CCN(CC)C(=O)CCn1ncc2c(Cl)cccc21 | 18.4
14 | Cn1cc(C(=O)Nc2cccc(Oc3ccncc3)c2)ccc1=O | -26.42
15 | COCC(=O)NCC1Cn2nnc(-c3ccoc3)c2CO1 (stereo not drawn) | -10
16 | CS(=O)(=O)N1CCO[C@@H]2CCN(C(=O)c3cccs3)CC[C@H]21 | -2.724
17 | Cc1nc(CN2CCCC(N(C)CCc3ccncc3)C2)no1 (stereo not drawn) | -4.077
18 | Cc1cc(NC(=O)C(C)NCCn2cccn2)no1 (stereo not drawn) | 7.799
19 | CC(C)n1cc(C(=O)NCCCn2ccnc2)c2n[nH]c(=O)c-2c1 | 123.9
20 | CN(CC(=O)N1CCCC1c1noc(C2CC2)n1)C1CC1 (stereo not drawn) | -4.612
21 | O=C(c1cnco1)N1CCCC(Cc2cccc3ncccc23)C1 (stereo not drawn) | -11.15
22 | Cc1cc(C)c2c(N3CCC(C(=O)N4CCCC4)CC3)ncnc2n1 | 96.05
23 | Cc1ccc(NC(=O)CNc2cccc3c2CCCC3)c(Br)c1 | 9.995
24 | CSc1[nH]nc(NC(=O)c2cccs2)c1C#N | 125.8
25 | COc1ccc(Cl)cc1CCNC(=O)N(C)CC1CCOC1 (stereo not drawn) | 11.56

Row | SMILES | Percent Effect [%]
26 | Cc1cccc(NC(=O)CN(C)C(=O)c2ccc(OC(C)C)nc2)n1 | 4.087
27 | c1ccc2c3c([nH]c2c1)C(c1nn[nH]n1)CCC3 (stereo not drawn) | 118.9
28 | Cn1cc(C(=O)N2C[C@@H]3CN(S(C)(=O)=O)CCO[C@@H]3C2)cn1 | 95.46
29 | O=C1OCCCN1Cc1nc(-c2ccncc2)no1 | 8.814
30 | COCC(=O)Nc1ccc(-c2noc([C@@H]3CCCN3)n2)cn1 | 10.12
31 | Cn1ccnc1-c1ccc(NCC2COc3ccccc3O2)nn1 (stereo not drawn) | -1.636
32 | O[C@@H]1CN(CC2=Cc3cc(Cl)ccc3OC2)CC[C@H]1N1CCCCCC1 | 0.906
33 | CC(C)(C)c1cc(NC(=O)CN2CCCC2Cn2cncn2)on1 (stereo not drawn) | 8.198
34 | Cl.Cl.O=C([C@@H]1CSCN1)N1CC2(CCNCC2)c2cc(Cl)ccc21 | 111
35 | COCCN(C)C[C@@H]1CN(Cc2ccnc3ccccc23)C[C@@H]1CO | 90.52
36 | CC(C)c1cc(NC(=O)c2ccc([S+]([O-])C(C)C)cc2)[nH]n1 (stereo not drawn) | 112.1
37 | N#CC1(C(=O)N2CCC(Nc3cccnn3)CC2)CCCCC1 | -1.01
38 | Brc1csc(CNCc2nnc3n2CCC3)c1 | -6.201
39 | Cc1ccc(O)c(C(=O)N2CCC(CNC(=O)OC(C)(C)C)C2)c1 (stereo not drawn) | 18.78
40 | COCC1CN(Cc2cccnc2)Cc2nnn(CC3CC3)c21.O=C(O)C(F)(F)F.O=C(O)C(F)(F)F (stereo not drawn) | -2.73
41 | Cc1nn(C)cc1C(C)Nc1ncc(C(N)=O)cc1Cl (stereo not drawn) | -11.95
42 | CC(C)NC(=O)N1CCc2c(CNc3ncccn3)cncc2C1.Cl | -8.609
43 | CCc1cnc(N2CCN(Cc3ccon3)CC2)s1 | -1.549
44 | CCC(C)NS(=O)(=O)c1ccc(/C=C\c2onc(C)c2NC(C)=O)cc1 (stereo not drawn) | 102.8
45 | O=C1COc2cc(S(=O)(=O)NCCC3=CCCCC3)c(Br)cc2N1 | 12.05
46 | CCCNC(=O)CCC(=O)Nc1ccc(-n2cncn2)c(F)c1 | -8.923
47 | NC(=O)CC1CCCCN1C(=O)Cc1cccc(Br)c1 (stereo not drawn) | -22.53
48 | COCC(=O)N1CCC2(C1)c1ccccc1S(=O)(=O)N2CC1CC1 (stereo not drawn) | 95.12
49 | CS(=O)(=O)CCOCCNc1ccc(C(F)(F)F)cc1C#N | -20.16
50 | Nc1cc(N2CCCC(Cc3ccc(F)cc3F)(C(=O)O)C2)ncn1 (stereo not drawn) | -0.2204

Row | SMILES | Percent Effect [%]
51 | CCc1nsc(N2CCN(C(=O)c3ccnc(N(C)C)c3)CC2)n1 | -3.339
52 | CN(C)S(=O)(=O)N1CCCC(c2cccc(Cc3ccc(Cl)cc3)n2)C1 (stereo not drawn) | 74.08
53 | O=C(NCCN1CCCCCC1)c1coc(COc2ccc(F)cc2)n1 | -5.25
54 | Cc1ccc(C)c(OCc2cc(C(=O)N(C)CC(O)CO)no2)c1 (stereo not drawn) | -202.7
55 | Cn1cccc1C(=O)NCc1cnc2n1CCN(C(N)=O)CC2 | -2.634
56 | Cc1nc2cc(C(=O)N(CCC#N)CC3CCCO3)ccc2[nH]1 (stereo not drawn) | 103.2
57 | O=C(Nc1cccc2c1CCCC2)c1cccc(CN2CC[C@H](O)C2)c1 | -13.79
58 | O=C(CC1CC1)N[C@@H]1CN(Cc2nccs2)C[C@@H]2CCCO[C@@H]21 | -7.838
59 | CCc1nc(N)sc1C(=O)N1CCC(c2cc(O)nc(C)n2)CC1 | -4.912
60 | Fc1ccccc1C(CNc1ccncn1)N1CCCC1 (stereo not drawn) | 123.2
61 | CN(C)C(=O)c1cncnc1-c1ccc(CNC(=O)C2CC2)cc1 | 73.6
62 | O=C(CN1CCc2[nH]c3ccccc3c2C1)NCc1ccco1 | -4.019
63 | Cn1cnc(S(=O)(=O)N2CC3(CCN(c4ccccc4)C3)C2)c1.O=C(O)C(F)(F)F | 94.4
64 | O=C(NC1CCN(CC2CC2)C1)c1ccc(N2CCC(O)CC2)cc1 (stereo not drawn) | -2.601
65 | CC(C)c1nc(C2CCCN(C(=O)c3ccc4c(c3)COC4)C2)no1 (stereo not drawn) | 126.8
66 | CCC(=O)N1CCCC1c1csc(Nc2cnccn2)n1 (stereo not drawn) | 122
67 | COc1ccccc1OC1(C(=O)O)CCN(c2nccnc2C)CC1 | -2.671
68 | O=C(NC1(c2nc(C3CC3)no2)CCCCC1)c1cccnc1O | -6.139
69 | CN(C)C1CCN(C(=O)c2cc3c(s2)CCN3C(=O)C2CC2)CC1.O=C(O)C(F)(F)F | -3.085
70 | Cc1nn(CC(C)C)c(N(C)C)c1CNCCCNS(C)(=O)=O | 11.35
71 | COc1cccc([C@@H]2CN(C3CCCC3)C[C@H]2C(=O)O)c1 | -6.459
72 | CNc1nc(N2CCC3(CCCNC3=O)C2)nc2c1CCC2 (stereo not drawn) | -0.1969
73 | CCS(=O)(=O)N1CCn2c(COCC3CCOCC3)cnc2C1C (stereo not drawn) | -1.918
